Screens from PubChem.
Hits are enriched below; roughly 11% of the tested compounds scored in any of these assays.
USP17 block: human USP17-like deubiquitinase inhibition; A8MUK1; purified USP17, Ub-rhodamine cleavage fluorescence, 3 h; inhibition, % at 50 µM; 47,000 compounds, 6.5% hits; AID 1645855
OTUD3 block: human OTUD3 deubiquitinase inhibition; Q5T2D3; purified OTUD3, Ub-rhodamine fluorescence, 2 h; inhibition, % at 25 µM; 47,000 compounds, 0.7% hits; AID 1645858
USP30 inh: inhibitors of human USP30 deubiquitinase | Q70CQ3 | purified USP30, Ub-rhodamine cleavage fluorescence | inhibition, % at 25 µM | 47,000 compounds, 5.3% hits
USP28 block: inhibitors of human USP28 deubiquitinase | purified USP28, Ub-rhodamine cleavage fluorescence, 30 min | inhibition, % at 25 µM | 47,000 compounds, 3% hits
Target sequence (Q96RU2 whole entry, looked up): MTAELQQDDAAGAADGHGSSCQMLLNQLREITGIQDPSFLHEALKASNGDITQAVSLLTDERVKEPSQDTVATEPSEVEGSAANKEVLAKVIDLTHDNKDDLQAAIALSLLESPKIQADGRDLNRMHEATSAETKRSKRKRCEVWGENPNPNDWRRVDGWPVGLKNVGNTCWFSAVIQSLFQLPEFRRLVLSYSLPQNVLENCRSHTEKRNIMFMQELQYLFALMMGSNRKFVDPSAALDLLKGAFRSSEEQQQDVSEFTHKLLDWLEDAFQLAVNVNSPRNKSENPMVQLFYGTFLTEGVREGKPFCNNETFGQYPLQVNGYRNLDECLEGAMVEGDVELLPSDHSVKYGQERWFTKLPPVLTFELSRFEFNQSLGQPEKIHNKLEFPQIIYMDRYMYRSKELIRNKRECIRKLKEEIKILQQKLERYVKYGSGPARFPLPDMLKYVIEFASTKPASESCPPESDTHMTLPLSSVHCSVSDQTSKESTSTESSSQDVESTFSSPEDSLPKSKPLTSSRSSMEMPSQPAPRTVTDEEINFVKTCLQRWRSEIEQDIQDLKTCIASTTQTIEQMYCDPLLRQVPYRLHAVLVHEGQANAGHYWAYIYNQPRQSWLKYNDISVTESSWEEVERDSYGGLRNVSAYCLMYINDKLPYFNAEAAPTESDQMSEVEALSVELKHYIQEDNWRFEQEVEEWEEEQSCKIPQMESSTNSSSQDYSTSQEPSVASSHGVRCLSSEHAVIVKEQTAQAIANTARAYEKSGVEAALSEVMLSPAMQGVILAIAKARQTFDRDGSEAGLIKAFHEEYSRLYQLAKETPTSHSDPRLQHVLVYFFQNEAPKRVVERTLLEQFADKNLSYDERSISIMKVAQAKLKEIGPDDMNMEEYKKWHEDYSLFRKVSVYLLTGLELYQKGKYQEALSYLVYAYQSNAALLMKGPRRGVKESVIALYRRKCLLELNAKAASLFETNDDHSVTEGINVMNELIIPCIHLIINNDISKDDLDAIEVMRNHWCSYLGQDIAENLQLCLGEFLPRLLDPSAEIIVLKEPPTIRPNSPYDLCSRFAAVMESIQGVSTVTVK
* hit, by the source's call. Rule as the data show it: active = inhibition above about 30%; inactive = the rest.

Screening CCC(C(=O)N1CCc2cc(OC)c(OC)cc2C1COc1ccccc1OC)c1ccccc1 (configuration not stated) returned USP17 block 31*, OTUD3 block 12, USP30 inh 15 and USP28 block 4.
Screening Cc1cccc(Cl)c1NC(=O)Nc1ccc(NC(=O)c2ccccc2O)cc1 returned USP17 block 53*, OTUD3 block -24, USP30 inh -101 and USP28 block -22.
O=C(Nc1ccccc1F)c1cc(-c2cccnc2)n[nH]1 was read as USP17 block 70* and OTUD3 block 13.
Screening CS(=O)(=O)c1cccc(C(=O)Nc2sc3c(c2C(N)=O)CCCCC3)c1 returned USP17 block -52, OTUD3 block -9, USP30 inh -79 and USP28 block -27.
Screening O=C(Cn1cnc2ccccc2c1=O)NC(c1ccccc1)c1ccccc1 returned USP17 block 18, OTUD3 block 5, USP30 inh 33* and USP28 block 14.
`COc1ccc(-n2nc3c(c2NC(=O)/C=C\c2ccccc2)CS(=O)(=O)C3)cc1` gave USP17 block -10, OTUD3 block -11, USP30 inh -10 and USP28 block -9.
`O=C(Nc1ccc(F)cc1)c1noc2c1CCc1sccc1-2` gave USP17 block 36*, OTUD3 block 2, USP30 inh 3 and USP28 block 6.
For O=C(Nc1ccc2c(c1)nc1n2CCCCC1)C1c2ccccc2Oc2ccccc21 the results were USP17 block 48*, OTUD3 block 8, USP30 inh 8 and USP28 block 18.
For COc1ccc(CN2C[C@@H]3C[C@]3(c3ccccc3)C(=O)c3ncccc32)cc1 the results were USP17 block 60*, OTUD3 block -10, USP30 inh -108 and USP28 block -7.
`COc1ccc(C(=O)CSc2nnc(CN3CCOCC3)n2C)cc1` gave USP17 block -3, OTUD3 block -4, USP30 inh -11 and USP28 block -3.
O=C(Nc1cccc(F)c1)c1ncoc1-c1ccco1 was read as USP17 block 54*, OTUD3 block 13, USP30 inh -20 and USP28 block 17.
Screening O=C(N1CCC2(CC1)CC2)C1(c2ccc(F)cc2)CCOCC1 returned USP17 block 0, OTUD3 block -1, USP30 inh -1 and USP28 block -3.
`Cc1cc(C)c(COc2ccc3c(c2C)OC(C)(C)CC3=O)c(C)c1` gave USP17 block 21, OTUD3 block 15, USP30 inh 30* and USP28 block 12.
Screening O=C(CC(c1cccc(F)c1)n1cccc1)NCc1ccc(Cl)cc1 (configuration not stated) returned USP17 block 5, OTUD3 block 13, USP30 inh 38* and USP28 block 14.
Screening CC(C)c1ccc(NC(=O)c2c(-c3ccccc3)nnc3ccccc23)cc1 returned USP17 block 8, OTUD3 block 3, USP30 inh 24 and USP28 block 4.
For CCCC1Cc2c(sc3nc(SCC)nc(N)c23)CO1 (configuration not stated) the results were USP17 block 81*, OTUD3 block 0, USP30 inh 0 and USP28 block -14.
`CCc1cnc(N2C[C@H]3C[C@H](C(=O)NCc4ccccc4)[C@@H](C2)O3)nc1` gave USP17 block 16, OTUD3 block 15, USP30 inh 23 and USP28 block 4.
Screening Cc1ccc(-c2cc(=O)n(CC(=O)Nc3ccc(C(C)C)cc3)cn2)cc1 returned USP17 block 38*, OTUD3 block 9, USP30 inh 48* and USP28 block -9.
Screening Cc1c(C)c2ccc(OCC(=O)N3CCC(Cc4ccccc4)CC3)cc2oc1=O returned USP17 block 18, OTUD3 block 22, USP30 inh 48* and USP28 block 42*.
O=C(CCSCc1ccccc1F)NCCc1ccccc1 was read as USP17 block 4, OTUD3 block -1, USP30 inh 0 and USP28 block 3.
Cc1cc(-c2cnc(N3CCCC(O)C3)nc2-c2cccs2)on1 (configuration not stated) was read as USP17 block 0, OTUD3 block 11, USP30 inh 12 and USP28 block 16.
Screening CC(O)(CS(=O)(=O)c1ccc(Cl)cc1)CS(=O)(=O)c1ccccc1Cl (configuration not stated) returned USP17 block -10, OTUD3 block -6, USP30 inh -11 and USP28 block -9.
Screening Cc1ccc2nc(C(=O)Nc3nc4ccc(S(C)(=O)=O)cc4s3)cn2c1 returned USP17 block -2, OTUD3 block 0, USP30 inh -45 and USP28 block -5.
`O=C(NCCc1c[nH]c2ccccc12)NCc1ccc(Cl)cc1Cl` gave USP17 block 21, OTUD3 block 14, USP30 inh 32* and USP28 block 21.
For COc1cccc(C2CC(=O)Nc3ccsc32)c1OCc1ccccc1 (configuration not stated) the results were USP17 block 29, OTUD3 block 13, USP30 inh 41* and USP28 block 24.
Screening COc1cccc(-c2ccc3nc(C4CCN(C(=O)N(C)C)CC4)nn3c2)c1 returned USP17 block 5, OTUD3 block 6, USP30 inh 15 and USP28 block 30*.
For CC[C@]12CC[C@@]3(CO)[C@H](CCC4=C5C(CC4)[C@H](C(=O)OC)CC513)CN2 (some centres not stated) the results were USP17 block -101, OTUD3 block 17, USP30 inh 5 and USP28 block 15.
`CN(C)c1nc(NCc2ccccc2)nc(Oc2ccc(=O)[nH]n2)n1` gave USP17 block 9, OTUD3 block 10, USP30 inh 31* and USP28 block 33*.
Cc1c(Cl)cccc1NC(=O)c1ccc(N2CCCC2)nn1 was read as USP17 block 56*, OTUD3 block 13, USP30 inh 61* and USP28 block 25.
For CSc1cccc(C(=O)Nc2sc3c(c2C(N)=O)CCC(C)C3)c1 (configuration not stated) the results were USP17 block 6, OTUD3 block -4, USP30 inh 3 and USP28 block -4.
